From the supplement of paper PMC12669032

Experiments:
Assay in all cases: growth AUC relative to DMSO control (median of replicates) (fraction); higher = more growth (less inhibition), active = hit call of the paper
Conditions in all cases: 20 µM; 24 h;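 active = AUC reduced over 20% with Padj below 0.05 in at least 2 of 3 replicates; inactive = otherwise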
Akkermansia muciniphila = system: Akkermansia muciniphila
How it was run: (§1)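 In round-bottom 96-well plates sealed with pierced gas-permeable seals, gut bacterial monocultures in mGAM were grown anaerobically at 37 °C from OD600 0.05 with 20 µM compound (1% DMSO). OD600 readings were taken hourly for 24 h, and the minimum OD was set to 0. Area under the growth curve was then normalised to the plate median of solvent-only wells, or to row and column medians on the industrial chemical plate. The value given is the median of three biological replicates grown on separate days.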

Bacteroides caccae = system: Bacteroides caccae
How it was run: as §1

Bacteroides clarus = system: Bacteroides clarus
How it was run: as §1

Bacteroides dorei = system: Bacteroides dorei
How it was run: as §1

Bacteroides stercoris = system: Bacteroides stercoris
How it was run: as §1

[1] = system: Bacteroides thetaiotaomicron
How it was run: as §1

Bacteroides uniformis = system: Bacteroides uniformis
How it was run: as §1

[2] = system: Bifidobacterium longum subsp. longum
How it was run: as §1

Clostridium difficile = system: Clostridium difficile
How it was run: as §1

Collinsella aerofaciens = system: Collinsella aerofaciens
How it was run: as §1

Coprococcus comes = system: Coprococcus comes
How it was run: as §1

Escherichia coli ED1a = system: Escherichia coli ED1a
How it was run: as §1

Escherichia coli IAI1 = system: Escherichia coli IAI1
How it was run: as §1

Eubacterium rectale = system: Eubacterium rectale
How it was run: as §1

[3] = system: Fusobacterium nucleatum subsp. animalis
How it was run: as §1

Lactobacillus gasseri = system: Lactobacillus gasseri
How it was run: as §1

Lactobacillus paracasei = system: Lactobacillus paracasei
How it was run: as §1

Odoribacter splanchnicus = system: Odoribacter splanchnicus
How it was run: as §1

[4] = system: Parabacteroides distasonis
How it was run: as §1

Parabacteroides merdae = system: Parabacteroides merdae
How it was run: as §1

Measured: growth AUC

Oc1ccccc1O
inactive: Akkermansia muciniphila 0.968 | Bacteroides caccae 1.02 | Bacteroides clarus 1.03 | Bacteroides dorei 1 | Bacteroides stercoris 1 | [1] 1.03 | Bacteroides uniformis 1.04 | [2] 0.911 | Clostridium difficile 1.01 | Collinsella aerofaciens 1.01 | Coprococcus comes 0.993 | Escherichia coli ED1a 0.994 | Escherichia coli IAI1 1.01 | Eubacterium rectale 1 | [3] 1.01 | Lactobacillus gasseri 1 | Lactobacillus paracasei 0.995 | Odoribacter splanchnicus 1.08 | [4] 1.02 | Parabacteroides merdae 1

CCOC(=O)[C@@H](C)Oc1ccc(Oc2cnc3cc(Cl)ccc3n2)cc1
inactive: Akkermansia muciniphila 0.987 | Bacteroides caccae 0.9 | Bacteroides clarus 0.965 | Bacteroides dorei 0.967 | Bacteroides stercoris 0.996 | [1] 0.998 | Bacteroides uniformis 0.947 | [2] 1.01 | Clostridium difficile 1.01 | Collinsella aerofaciens 1.01 | Coprococcus comes 0.983 | Escherichia coli ED1a 0.997 | Escherichia coli IAI1 1.01 | Eubacterium rectale 1.01 | [3] 0.992 | Lactobacillus gasseri 1.03 | Lactobacillus paracasei 0.917 | Odoribacter splanchnicus 0.984 | [4] 1.02 | Parabacteroides merdae 0.99

CON(C(=O)c1cc(C)oc1C)C1CCCCC1
inactive: Akkermansia muciniphila 0.96 | Bacteroides caccae 1 | Bacteroides clarus 1 | Bacteroides dorei 1 | Bacteroides stercoris 1.04 | [1] 0.972 | Bacteroides uniformis 0.997 | [2] 1.03 | Clostridium difficile 0.972 | Collinsella aerofaciens 1.03 | Coprococcus comes 0.992 | Escherichia coli ED1a 1.01 | Escherichia coli IAI1 0.968 | Eubacterium rectale 1 | [3] 1.03 | Lactobacillus gasseri 1.05 | Lactobacillus paracasei 0.991 | Odoribacter splanchnicus 1.02 | [4] 1.05 | Parabacteroides merdae 0.982

CCCCCCCC/C=C\CCCCCCCC(N)=O
inactive: Akkermansia muciniphila 0.936 | Bacteroides caccae 0.999 | Bacteroides clarus 0.991 | Bacteroides dorei 0.977 | Bacteroides stercoris 0.875 | [1] 0.982 | Bacteroides uniformis 0.998 | [2] 0.849 | Clostridium difficile 1.01 | Collinsella aerofaciens 0.857 | Coprococcus comes 0.869 | Escherichia coli ED1a 0.991 | Escherichia coli IAI1 0.953 | Eubacterium rectale 1.14 | [3] 1.02 | Lactobacillus gasseri 0.962 | Lactobacillus paracasei 1.02 | Odoribacter splanchnicus 1.04 | [4] 0.96 | Parabacteroides merdae 0.955

C#CC(C)N(C)C(=O)Nc1ccc(Cl)cc1 (stereo not given)
inactive: Akkermansia muciniphila 0.974 | Bacteroides caccae 0.995 | Bacteroides clarus 0.985 | Bacteroides dorei 0.978 | Bacteroides stercoris 1.1 | [1] 1 | Bacteroides uniformis 0.99 | [2] 0.966 | Clostridium difficile 0.946 | Collinsella aerofaciens 1 | Coprococcus comes 1.05 | Escherichia coli ED1a 1.04 | Escherichia coli IAI1 0.988 | Eubacterium rectale 1 | [3] 1.03 | Lactobacillus gasseri 1.07 | Lactobacillus paracasei 1.02 | Odoribacter splanchnicus 0.994 | [4] 0.95 | Parabacteroides merdae 1.01

CCc1cccc(C)c1N(COC(C)C)C(=O)CCl
inactive: Akkermansia muciniphila 1.07 | Bacteroides caccae 1 | Bacteroides clarus 1.01 | Bacteroides dorei 1.03 | Bacteroides stercoris 0.998 | [1] 0.993 | Bacteroides uniformis 1.04 | [2] 1.02 | Clostridium difficile 0.956 | Collinsella aerofaciens 1.03 | Coprococcus comes 1.03 | Escherichia coli ED1a 1.05 | Escherichia coli IAI1 1.01 | Eubacterium rectale 1.04 | [3] 0.961 | Lactobacillus gasseri 0.99 | Lactobacillus paracasei 1.07 | Odoribacter splanchnicus 1.1 | [4] 1.04 | Parabacteroides merdae 0.982

Cn1cc(C(=O)Nc2ccc(F)cc2-c2ccc(Cl)c(Cl)c2)c(C(F)F)n1
inactive: Akkermansia muciniphila 0.929 | Bacteroides caccae 0.901 | Bacteroides clarus 0.849 | Bacteroides dorei 0.949 | Bacteroides stercoris 0.826 | [1] 0.872 | Bacteroides uniformis 0.911 | [2] 0.991 | Clostridium difficile 0.983 | Collinsella aerofaciens 0.991 | Coprococcus comes 0.921 | Escherichia coli ED1a 1.01 | Escherichia coli IAI1 0.997 | Eubacterium rectale 0.953 | [3] 0.944 | Lactobacillus gasseri 0.881 | Lactobacillus paracasei 0.968 | Odoribacter splanchnicus 0.865 | Parabacteroides merdae 0.892
active: [4] 0.741

C=O
inactive: Akkermansia muciniphila 0.996 | Bacteroides caccae 1.01 | Bacteroides clarus 0.982 | Bacteroides dorei 1.02 | Bacteroides stercoris 1.03 | [1] 0.972 | Bacteroides uniformis 0.988 | [2] 0.984 | Clostridium difficile 0.968 | Collinsella aerofaciens 1.04 | Coprococcus comes 0.998 | Escherichia coli ED1a 1.03 | Escherichia coli IAI1 0.999 | Eubacterium rectale 0.921 | [3] 1 | Lactobacillus gasseri 1.04 | Lactobacillus paracasei 1.06 | Odoribacter splanchnicus 1.03 | [4] 1.03 | Parabacteroides merdae 1.03

CCc1ccc(C(c2ccc(CC)cc2)C(Cl)Cl)cc1
inactive: Akkermansia muciniphila 0.859 | Bacteroides caccae 0.912 | Bacteroides clarus 0.952 | Bacteroides dorei 1.02 | Bacteroides stercoris 0.931 | [1] 0.977 | Bacteroides uniformis 1.02 | [2] 0.972 | Clostridium difficile 1.03 | Collinsella aerofaciens 0.901 | Coprococcus comes 1.04 | Escherichia coli ED1a 1.02 | Escherichia coli IAI1 1.01 | Eubacterium rectale 0.935 | [3] 0.939 | Lactobacillus gasseri 0.938 | Lactobacillus paracasei 0.996 | Odoribacter splanchnicus 1 | [4] 0.976 | Parabacteroides merdae 0.882

CCCCOCN(C(=O)CS(=O)(=O)[O-])c1c(CC)cccc1CC.[Na+]
inactive: Akkermansia muciniphila 0.979 | Bacteroides caccae 0.997 | Bacteroides clarus 0.997 | Bacteroides dorei 1.01 | Bacteroides stercoris 0.923 | [1] 0.934 | Bacteroides uniformis 1.03 | [2] 1.07 | Clostridium difficile 1.02 | Collinsella aerofaciens 1.01 | Coprococcus comes 0.957 | Escherichia coli ED1a 0.973 | Escherichia coli IAI1 0.991 | Eubacterium rectale 0.975 | [3] 0.947 | Lactobacillus gasseri 0.914 | Lactobacillus paracasei 0.957 | Odoribacter splanchnicus 0.938 | [4] 1 | Parabacteroides merdae 0.962

N#CC(=NOCC1OCCO1)c1ccccc1
inactive: Akkermansia muciniphila 1.03 | Bacteroides caccae 0.834 | Bacteroides clarus 0.992 | Bacteroides dorei 0.963 | Bacteroides stercoris 1.06 | [1] 0.981 | Bacteroides uniformis 0.96 | [2] 1.06 | Clostridium difficile 1.02 | Collinsella aerofaciens 0.936 | Coprococcus comes 1.01 | Escherichia coli ED1a 0.971 | Escherichia coli IAI1 0.982 | Eubacterium rectale 1.06 | [3] 0.99 | Lactobacillus gasseri 0.962 | Lactobacillus paracasei 1.01 | Odoribacter splanchnicus 1.11 | [4] 0.981 | Parabacteroides merdae 0.931

O=S(=O)(Oc1ccc(Cl)cc1Cl)c1ccccc1
inactive: Akkermansia muciniphila 0.953 | Bacteroides caccae 0.956 | Bacteroides clarus 1 | Bacteroides dorei 0.939 | Bacteroides stercoris 0.967 | [1] 1.01 | Bacteroides uniformis 0.996 | [2] 1.1 | Clostridium difficile 1.01 | Collinsella aerofaciens 0.98 | Coprococcus comes 1.03 | Escherichia coli ED1a 0.98 | Escherichia coli IAI1 0.986 | Eubacterium rectale 1.02 | [3] 0.938 | Lactobacillus gasseri 1.03 | Lactobacillus paracasei 1.14 | Odoribacter splanchnicus 1.09 | [4] 0.972 | Parabacteroides merdae 1.02

Nc1cc(Cl)nc(C(=O)O)c1Cl
inactive: Akkermansia muciniphila 1.11 | Bacteroides caccae 1.01 | Bacteroides clarus 1.04 | Bacteroides dorei 0.971 | Bacteroides stercoris 1.15 | [1] 1.03 | Bacteroides uniformis 1.02 | [2] 1.06 | Clostridium difficile 0.952 | Collinsella aerofaciens 0.997 | Coprococcus comes 1.03 | Escherichia coli ED1a 1.04 | Escherichia coli IAI1 1.02 | Eubacterium rectale 1.01 | [3] 1.03 | Lactobacillus gasseri 0.961 | Lactobacillus paracasei 1.24 | Odoribacter splanchnicus 1.05 | [4] 1.03 | Parabacteroides merdae 1.02

Cc1cc(C2CC2)nc(Nc2ccc(O)cc2)n1
inactive: Akkermansia muciniphila 0.829 | Bacteroides caccae 0.999 | Bacteroides clarus 0.967 | Bacteroides dorei 0.994 | Bacteroides stercoris 0.968 | [1] 0.943 | Bacteroides uniformis 0.957 | [2] 1.04 | Clostridium difficile 0.982 | Collinsella aerofaciens 0.975 | Coprococcus comes 0.998 | Escherichia coli ED1a 0.989 | Escherichia coli IAI1 1.01 | Eubacterium rectale 0.903 | [3] 0.955 | Lactobacillus gasseri 1.19 | Lactobacillus paracasei 1.01 | Odoribacter splanchnicus 0.965 | [4] 1.03 | Parabacteroides merdae 0.982

O=C(O)Cc1cccc2ccccc12
inactive: Akkermansia muciniphila 0.984 | Bacteroides caccae 0.985 | Bacteroides clarus 0.969 | Bacteroides dorei 0.971 | Bacteroides stercoris 0.963 | [1] 1 | Bacteroides uniformis 1.04 | [2] 1.03 | Clostridium difficile 0.994 | Collinsella aerofaciens 0.968 | Coprococcus comes 0.941 | Escherichia coli ED1a 0.959 | Escherichia coli IAI1 0.991 | Eubacterium rectale 1.02 | [3] 1.01 | Lactobacillus gasseri 0.949 | Lactobacillus paracasei 1.02 | Odoribacter splanchnicus 0.953 | [4] 0.987 | Parabacteroides merdae 1.01

CCOc1ccc(C2(C(=O)OC(C#N)c3cccc(Oc4ccccc4)c3)CC2(Cl)Cl)cc1 (stereo not given)
inactive: Akkermansia muciniphila 1.08 | Bacteroides caccae 0.968 | Bacteroides clarus 1.02 | Bacteroides dorei 0.94 | Bacteroides stercoris 1.04 | [1] 0.993 | Bacteroides uniformis 0.957 | [2] 0.911 | Clostridium difficile 1.01 | Collinsella aerofaciens 0.982 | Coprococcus comes 1.03 | Escherichia coli ED1a 1.01 | Escherichia coli IAI1 0.981 | Eubacterium rectale 1.06 | [3] 1.07 | Lactobacillus gasseri 0.848 | Lactobacillus paracasei 1 | Odoribacter splanchnicus 1.03 | [4] 0.93 | Parabacteroides merdae 0.943
